According to the supplement of paper PMC11732987, “Enantioselective OTUD7B fragment discovery through chemoproteomics screening and high-throughput optimisation” (Communications Chemistry, 2025):

Columns and labels:
Assay in all cases: log2 ratio of Biotin-Ahx-Ub-VS probe labelling (fragment/DMSO); higher = less target engagement (more negative = stronger competition), active = hit call of the paper (q ≤ 0.05, log2 ratio ≤ -1)
Conditions in all cases: compound concentration: 200 uM; treatment time: 3 h
USP34 = USP34 (UniProt Q70CQ2)
Summary of the method: (§1)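 Labelled DUBs from HEK293T lysate were NeutrAvidin-enriched, digested with LysC and trypsin, and run by diaPASEF LC-MS/MS. Before that, each 495 µg sample in Tris/CHAPS/IGEPAL buffer with protease inhibitors was treated in triplicate with fragment at 200 µM or vehicle for 3 h, then with Biotin-Ahx-Ub-VS at 0.5 µM final for 1 h. Values are average log2 ratios of fragment over vehicle by unpaired t-test, based on global-median-normalised Spectronaut label-free quantities from proteins with ≥2 unique peptides.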

USP36 = target: T1, USP36 (UniProt Q9P275)
T1 sequence (whole entry): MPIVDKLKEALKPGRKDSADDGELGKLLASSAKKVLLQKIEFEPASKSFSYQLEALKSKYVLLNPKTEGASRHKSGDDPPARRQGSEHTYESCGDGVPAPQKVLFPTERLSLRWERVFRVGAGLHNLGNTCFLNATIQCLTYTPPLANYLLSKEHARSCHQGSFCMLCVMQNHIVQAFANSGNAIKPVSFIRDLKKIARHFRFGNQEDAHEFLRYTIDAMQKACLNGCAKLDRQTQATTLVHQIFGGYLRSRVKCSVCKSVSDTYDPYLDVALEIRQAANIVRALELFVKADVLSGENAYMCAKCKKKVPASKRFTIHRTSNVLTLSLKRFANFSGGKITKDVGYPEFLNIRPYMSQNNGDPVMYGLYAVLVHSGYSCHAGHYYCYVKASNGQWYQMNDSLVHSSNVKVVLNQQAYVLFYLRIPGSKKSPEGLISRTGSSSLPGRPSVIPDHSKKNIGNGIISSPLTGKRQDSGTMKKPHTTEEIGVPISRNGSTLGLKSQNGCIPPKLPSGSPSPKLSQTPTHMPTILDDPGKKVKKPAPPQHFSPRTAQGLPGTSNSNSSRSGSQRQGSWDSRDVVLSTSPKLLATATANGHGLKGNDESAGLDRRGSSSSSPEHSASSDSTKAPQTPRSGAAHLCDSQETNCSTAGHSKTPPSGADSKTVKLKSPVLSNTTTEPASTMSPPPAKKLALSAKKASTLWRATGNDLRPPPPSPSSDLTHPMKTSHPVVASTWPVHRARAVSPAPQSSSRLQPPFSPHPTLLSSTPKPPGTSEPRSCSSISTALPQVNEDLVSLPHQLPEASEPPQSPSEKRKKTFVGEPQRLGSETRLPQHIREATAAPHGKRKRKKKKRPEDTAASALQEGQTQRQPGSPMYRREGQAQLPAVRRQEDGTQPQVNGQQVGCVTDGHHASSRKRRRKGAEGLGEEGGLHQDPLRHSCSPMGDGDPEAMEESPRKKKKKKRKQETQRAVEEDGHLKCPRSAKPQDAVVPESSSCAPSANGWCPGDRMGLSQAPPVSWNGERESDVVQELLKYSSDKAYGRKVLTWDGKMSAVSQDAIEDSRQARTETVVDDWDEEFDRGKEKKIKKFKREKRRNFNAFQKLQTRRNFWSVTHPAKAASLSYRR
Summary of the method: as §1

USP38 = target: T2, USP38 (UniProt Q8NB14)
T2 sequence (whole entry): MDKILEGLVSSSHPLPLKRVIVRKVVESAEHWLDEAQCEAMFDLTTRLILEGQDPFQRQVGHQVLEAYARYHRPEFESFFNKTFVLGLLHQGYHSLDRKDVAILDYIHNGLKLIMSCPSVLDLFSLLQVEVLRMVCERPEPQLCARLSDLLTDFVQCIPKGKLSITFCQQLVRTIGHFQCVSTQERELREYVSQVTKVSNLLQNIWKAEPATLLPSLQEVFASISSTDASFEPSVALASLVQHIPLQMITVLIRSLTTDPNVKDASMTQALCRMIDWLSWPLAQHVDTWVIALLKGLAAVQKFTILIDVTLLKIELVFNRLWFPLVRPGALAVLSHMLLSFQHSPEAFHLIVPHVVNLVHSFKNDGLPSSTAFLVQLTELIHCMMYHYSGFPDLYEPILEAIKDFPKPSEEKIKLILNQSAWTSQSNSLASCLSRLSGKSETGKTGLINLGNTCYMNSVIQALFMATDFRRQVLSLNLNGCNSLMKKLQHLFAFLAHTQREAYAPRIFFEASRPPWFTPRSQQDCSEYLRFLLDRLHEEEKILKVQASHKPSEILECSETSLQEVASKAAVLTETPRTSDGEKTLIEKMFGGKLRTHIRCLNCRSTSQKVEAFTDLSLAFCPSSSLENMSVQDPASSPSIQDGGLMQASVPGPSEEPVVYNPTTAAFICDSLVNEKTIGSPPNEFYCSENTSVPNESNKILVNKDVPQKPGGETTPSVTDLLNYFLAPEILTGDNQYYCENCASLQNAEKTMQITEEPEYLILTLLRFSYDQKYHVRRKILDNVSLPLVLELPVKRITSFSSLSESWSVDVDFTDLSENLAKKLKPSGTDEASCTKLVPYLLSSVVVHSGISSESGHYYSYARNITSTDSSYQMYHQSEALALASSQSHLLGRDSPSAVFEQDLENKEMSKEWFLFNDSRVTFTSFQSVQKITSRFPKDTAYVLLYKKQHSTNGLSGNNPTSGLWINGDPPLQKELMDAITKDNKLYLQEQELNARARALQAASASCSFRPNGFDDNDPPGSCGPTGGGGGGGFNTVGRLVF
Summary of the method: as §1

USP39 = target: T3, USP39 (UniProt Q53GS9)
T3 sequence (whole entry): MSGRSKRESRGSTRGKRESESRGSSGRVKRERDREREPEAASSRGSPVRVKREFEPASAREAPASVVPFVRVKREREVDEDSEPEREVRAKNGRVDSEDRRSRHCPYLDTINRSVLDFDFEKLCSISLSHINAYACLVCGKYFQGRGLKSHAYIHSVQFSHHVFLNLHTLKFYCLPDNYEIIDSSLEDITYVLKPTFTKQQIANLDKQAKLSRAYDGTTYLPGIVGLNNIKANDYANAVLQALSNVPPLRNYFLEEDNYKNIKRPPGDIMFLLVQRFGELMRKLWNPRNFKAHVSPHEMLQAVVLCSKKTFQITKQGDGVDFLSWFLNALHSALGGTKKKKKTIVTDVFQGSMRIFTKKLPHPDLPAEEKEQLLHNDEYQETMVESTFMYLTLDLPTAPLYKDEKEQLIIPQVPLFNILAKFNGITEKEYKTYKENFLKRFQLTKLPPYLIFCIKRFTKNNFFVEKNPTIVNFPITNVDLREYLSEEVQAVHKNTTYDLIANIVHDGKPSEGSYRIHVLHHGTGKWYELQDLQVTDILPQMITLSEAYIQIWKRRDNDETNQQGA
Summary of the method: as §1

USP4 = target: T4, USP4 (UniProt Q13107)
T4 sequence (whole entry): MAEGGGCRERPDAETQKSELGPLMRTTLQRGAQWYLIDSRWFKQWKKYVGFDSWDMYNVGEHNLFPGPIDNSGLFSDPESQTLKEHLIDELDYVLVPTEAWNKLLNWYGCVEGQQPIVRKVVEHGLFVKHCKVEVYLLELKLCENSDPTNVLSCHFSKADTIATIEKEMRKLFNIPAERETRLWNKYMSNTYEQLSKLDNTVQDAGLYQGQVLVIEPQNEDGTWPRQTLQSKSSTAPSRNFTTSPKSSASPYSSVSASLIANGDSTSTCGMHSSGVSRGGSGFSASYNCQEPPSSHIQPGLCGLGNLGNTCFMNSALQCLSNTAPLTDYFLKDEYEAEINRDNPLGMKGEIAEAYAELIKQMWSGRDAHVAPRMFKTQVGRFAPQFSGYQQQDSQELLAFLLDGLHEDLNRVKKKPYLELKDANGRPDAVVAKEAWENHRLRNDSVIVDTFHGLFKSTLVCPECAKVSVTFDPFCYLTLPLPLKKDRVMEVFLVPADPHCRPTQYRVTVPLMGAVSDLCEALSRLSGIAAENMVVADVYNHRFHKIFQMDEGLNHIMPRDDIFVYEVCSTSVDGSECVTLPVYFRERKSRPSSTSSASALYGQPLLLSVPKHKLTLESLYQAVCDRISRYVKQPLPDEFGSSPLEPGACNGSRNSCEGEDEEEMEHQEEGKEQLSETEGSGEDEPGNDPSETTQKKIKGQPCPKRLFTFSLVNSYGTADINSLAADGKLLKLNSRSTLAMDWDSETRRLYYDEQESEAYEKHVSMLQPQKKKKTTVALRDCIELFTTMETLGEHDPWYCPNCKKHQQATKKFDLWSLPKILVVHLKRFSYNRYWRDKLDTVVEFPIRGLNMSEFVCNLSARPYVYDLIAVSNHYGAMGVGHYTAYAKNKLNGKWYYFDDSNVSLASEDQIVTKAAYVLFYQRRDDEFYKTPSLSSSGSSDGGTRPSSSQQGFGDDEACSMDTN
Summary of the method: as §1

Measured: log2 ratio of Biotin-Ahx-Ub-VS probe labelling

Sequence of USP34 (Q70CQ2 whole entry, the tested form may be a part): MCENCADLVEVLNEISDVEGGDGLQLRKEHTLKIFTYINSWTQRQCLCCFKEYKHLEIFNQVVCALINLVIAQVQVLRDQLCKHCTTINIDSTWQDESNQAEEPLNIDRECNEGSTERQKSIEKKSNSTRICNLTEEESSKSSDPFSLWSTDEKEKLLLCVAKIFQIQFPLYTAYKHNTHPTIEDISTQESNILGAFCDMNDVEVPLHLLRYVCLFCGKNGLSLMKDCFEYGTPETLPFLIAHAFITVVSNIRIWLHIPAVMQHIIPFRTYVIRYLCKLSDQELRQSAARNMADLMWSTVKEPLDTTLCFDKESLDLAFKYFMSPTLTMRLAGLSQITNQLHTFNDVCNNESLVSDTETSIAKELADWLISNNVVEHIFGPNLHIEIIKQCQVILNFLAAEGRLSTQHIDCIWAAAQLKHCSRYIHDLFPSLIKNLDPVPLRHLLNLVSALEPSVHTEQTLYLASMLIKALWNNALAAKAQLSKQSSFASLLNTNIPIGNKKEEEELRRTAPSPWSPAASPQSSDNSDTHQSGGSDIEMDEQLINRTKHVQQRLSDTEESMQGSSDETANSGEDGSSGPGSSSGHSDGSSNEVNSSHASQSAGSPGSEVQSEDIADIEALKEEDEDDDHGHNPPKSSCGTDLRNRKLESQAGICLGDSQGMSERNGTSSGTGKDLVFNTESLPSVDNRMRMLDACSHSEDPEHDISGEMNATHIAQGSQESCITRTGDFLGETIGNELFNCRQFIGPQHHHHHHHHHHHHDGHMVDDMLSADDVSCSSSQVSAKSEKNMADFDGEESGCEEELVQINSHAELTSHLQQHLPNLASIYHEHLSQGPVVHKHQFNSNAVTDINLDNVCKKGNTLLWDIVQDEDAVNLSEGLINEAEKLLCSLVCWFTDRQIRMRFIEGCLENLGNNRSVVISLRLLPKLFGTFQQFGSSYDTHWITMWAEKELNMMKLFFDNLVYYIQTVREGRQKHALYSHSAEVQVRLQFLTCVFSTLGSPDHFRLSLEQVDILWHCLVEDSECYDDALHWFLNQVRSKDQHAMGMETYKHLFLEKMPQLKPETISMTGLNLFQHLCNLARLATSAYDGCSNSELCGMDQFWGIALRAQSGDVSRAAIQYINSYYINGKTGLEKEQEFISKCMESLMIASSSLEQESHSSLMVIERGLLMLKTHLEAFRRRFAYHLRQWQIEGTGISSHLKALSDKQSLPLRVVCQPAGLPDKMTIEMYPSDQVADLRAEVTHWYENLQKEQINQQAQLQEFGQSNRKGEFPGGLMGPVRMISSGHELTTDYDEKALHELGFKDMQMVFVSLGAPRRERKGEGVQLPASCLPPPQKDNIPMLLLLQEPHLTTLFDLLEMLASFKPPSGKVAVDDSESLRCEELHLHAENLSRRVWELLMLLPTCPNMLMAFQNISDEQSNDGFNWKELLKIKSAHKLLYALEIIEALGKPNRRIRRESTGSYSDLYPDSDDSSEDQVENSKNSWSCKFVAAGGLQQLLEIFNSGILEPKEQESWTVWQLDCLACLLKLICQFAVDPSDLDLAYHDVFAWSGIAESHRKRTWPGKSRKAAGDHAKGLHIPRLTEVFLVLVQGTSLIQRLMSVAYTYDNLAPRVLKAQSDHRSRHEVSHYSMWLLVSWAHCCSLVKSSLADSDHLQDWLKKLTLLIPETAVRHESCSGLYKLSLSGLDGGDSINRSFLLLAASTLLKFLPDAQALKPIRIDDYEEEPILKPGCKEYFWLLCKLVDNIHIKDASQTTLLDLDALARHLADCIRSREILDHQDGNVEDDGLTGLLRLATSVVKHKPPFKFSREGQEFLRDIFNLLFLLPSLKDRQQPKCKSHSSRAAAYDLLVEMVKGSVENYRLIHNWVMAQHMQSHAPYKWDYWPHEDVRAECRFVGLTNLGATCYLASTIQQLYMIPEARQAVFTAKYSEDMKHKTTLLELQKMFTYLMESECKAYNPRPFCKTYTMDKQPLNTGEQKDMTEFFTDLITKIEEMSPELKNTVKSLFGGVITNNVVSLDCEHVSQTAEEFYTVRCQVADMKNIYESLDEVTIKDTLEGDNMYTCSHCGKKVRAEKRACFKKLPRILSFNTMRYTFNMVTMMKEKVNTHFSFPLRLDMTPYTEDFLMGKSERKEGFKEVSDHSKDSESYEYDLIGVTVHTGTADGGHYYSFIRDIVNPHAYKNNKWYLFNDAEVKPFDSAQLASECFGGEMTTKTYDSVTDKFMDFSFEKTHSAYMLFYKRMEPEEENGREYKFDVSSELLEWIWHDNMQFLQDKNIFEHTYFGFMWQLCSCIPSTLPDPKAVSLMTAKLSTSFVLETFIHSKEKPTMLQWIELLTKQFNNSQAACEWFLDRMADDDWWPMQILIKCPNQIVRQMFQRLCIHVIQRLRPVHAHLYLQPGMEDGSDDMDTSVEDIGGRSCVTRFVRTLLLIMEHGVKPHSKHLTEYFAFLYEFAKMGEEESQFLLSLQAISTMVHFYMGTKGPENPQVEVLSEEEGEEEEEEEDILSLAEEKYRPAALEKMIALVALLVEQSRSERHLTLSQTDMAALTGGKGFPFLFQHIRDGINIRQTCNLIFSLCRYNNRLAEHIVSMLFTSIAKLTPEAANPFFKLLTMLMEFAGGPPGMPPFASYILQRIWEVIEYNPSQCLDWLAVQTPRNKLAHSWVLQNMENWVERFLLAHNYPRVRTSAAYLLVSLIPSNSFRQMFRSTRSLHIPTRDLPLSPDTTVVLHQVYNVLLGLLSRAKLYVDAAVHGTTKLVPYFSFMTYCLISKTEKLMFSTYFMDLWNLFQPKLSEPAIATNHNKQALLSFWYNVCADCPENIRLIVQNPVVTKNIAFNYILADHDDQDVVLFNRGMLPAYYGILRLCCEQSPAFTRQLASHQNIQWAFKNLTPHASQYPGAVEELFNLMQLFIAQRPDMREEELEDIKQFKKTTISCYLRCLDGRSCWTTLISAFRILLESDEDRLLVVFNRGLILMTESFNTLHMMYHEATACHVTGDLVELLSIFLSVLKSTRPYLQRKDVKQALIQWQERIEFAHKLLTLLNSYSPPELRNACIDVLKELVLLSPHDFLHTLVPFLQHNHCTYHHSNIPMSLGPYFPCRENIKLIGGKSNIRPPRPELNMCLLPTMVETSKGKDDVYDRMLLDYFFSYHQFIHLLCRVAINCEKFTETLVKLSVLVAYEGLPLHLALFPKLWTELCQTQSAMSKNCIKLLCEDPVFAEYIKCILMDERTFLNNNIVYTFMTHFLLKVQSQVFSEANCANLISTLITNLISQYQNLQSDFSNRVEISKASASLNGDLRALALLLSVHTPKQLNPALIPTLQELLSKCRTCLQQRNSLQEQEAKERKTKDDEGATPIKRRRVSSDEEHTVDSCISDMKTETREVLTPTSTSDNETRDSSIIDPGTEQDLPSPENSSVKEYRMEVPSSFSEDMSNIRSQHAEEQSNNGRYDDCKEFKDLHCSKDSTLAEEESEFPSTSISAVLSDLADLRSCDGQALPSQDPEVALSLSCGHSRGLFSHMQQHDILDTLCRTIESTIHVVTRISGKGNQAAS

O=C(CCl)Nc1cc2c(cc1Cl)OCCO2
inactive: USP34 -0.393 | USP36 0.206 | USP38 -0.183 | USP39 -0.137 | USP4 0.122
